Assay [1] deals with Metallo-beta-lactamase type 2 (Klebsiella pneumoniae) (UniProt C7C422). Kind of assay: qHTS to identify inhibitors of the New Delhi Metallo-beta-lactamase (NDM): assay validation screen against the NCATS LOPAC Collection (AID 1794843). A digest of the protocol:
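Absorbance at 485 nm from nitrocefin turnover (50 uM solution added), read at plateau, gives the read-out. Compounds in DMSO were incubated first with 2 nM final NDM-1 in pH 7.0 HEPES buffer containing 1 uM ZnSO4 and 0.01% Tween20.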
In general terms: Quantitative high-throughput screening tests each substance at several concentrations.

Assay [2] deals with Glutathione peroxidase 1 (Homo sapiens) (UniProt P07203). In words: Primary qHTS Assay for Inhibitors of Recombinant Selenoprotein Glutathione Peroxidase 1 (GPX1) (AID 1845191). Further: nearly all actives have a fitted effect of over 65% in size. The method, boiled down: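 GR-coupled assay: compounds preincubated 30 min at room temperature with GPX1, then reaction started with CHP; final 10 nM GPX1, 1 mM GSH, 0.5 mM CHP, 0.5 mM NADPH, 100 nM GR, 0.01% BSA, pH 7.5 Tris buffer. NADPH fluorescence (340/450 nm) read at 0 and 15 min.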
Glutathione peroxidase 1 (Homo sapiens), sequence (P07203 whole entry, looked up): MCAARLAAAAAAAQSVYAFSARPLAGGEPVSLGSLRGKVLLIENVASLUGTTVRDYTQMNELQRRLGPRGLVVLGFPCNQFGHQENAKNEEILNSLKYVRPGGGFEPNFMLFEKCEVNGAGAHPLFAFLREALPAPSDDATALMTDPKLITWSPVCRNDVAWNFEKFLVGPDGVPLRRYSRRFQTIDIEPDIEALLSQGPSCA

Assay [3] deals with Phospholipid hydroperoxide glutathione peroxidase GPX4 (Homo sapiens) (UniProt P36969). Kind of assay: Primary qHTS Assay for Inhibitors of Recombinant Selenoprotein Glutathione Peroxidase 4 (GPX4) (AID 1845192). Further: nearly all actives have a fitted effect of over 65% in size. A digest of the protocol:
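GR-coupled assay: recombinant GPX4 preincubated 30 min with compound at room temperature; final 200 nM GPX4, 1 mM GSH, 0.5 mM cumene hydroperoxide, 0.5 mM NADPH, 100 nM GR, 0.01% BSA, pH 7.5 Tris. NADPH fluorescence (340/450 nm) read at 0 and 15 min.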

Assay [4] in a line: Quantitative High-Throughput drug screen in 47 multiple myeloma cell lines against the NCATS MIPE library collection: FR4_PLB cell viability assay (AID 1918924; further: nearly all actives have a fitted effect of over 35% in size; further: potency means the concentration at half of the fitted maximal effect). The method, boiled down:
(§1)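 Inhibition of cell viability is measured here. Each line was plated at 500 cells per well, treated with MIPE 4.0 drugs, kept 48 hours at 37C, then assayed for ATP content by CellTiter-Glo luminescence.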

Assay [5] is described as follows: Quantitative High-Throughput drug screen in 47 multiple myeloma cell lines against the NCATS MIPE library collection: Delta47_JCRB cell viability assay (AID 1918925; further: nearly all actives have a fitted effect of over 45% in size; further: potency means the concentration at half of the fitted maximal effect). The method, boiled down:
(§2)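 CellTiter-Glo luminescence (ATP) after 48 h compound exposure, 37C/5% CO2; 500 cells/well; MIPE 4.0 approved/investigational drugs pinned in; DMSO = 100%, media only = 0% viability.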

Assay [6] is described as follows: Quantitative High-Throughput drug screen in 47 multiple myeloma cell lines against the NCATS MIPE library collection: EJM_DSMZ cell viability assay (AID 1918926; further: nearly all actives have a fitted effect of over 30% in size). The method, boiled down: as §2
Assay [7] in a line: Quantitative High-Throughput drug screen in 47 multiple myeloma cell lines against the NCATS MIPE library collection: AMO1_DSMZ cell viability assay (AID 1918927; further: nearly all actives have a fitted effect of over 30% in size; further: potency means the concentration at half of the fitted maximal effect). The method, boiled down: as §2
Assay [8] can be described thus: Quantitative High-Throughput drug screen in 47 multiple myeloma cell lines against the NCATS MIPE library collection: ARD_JJKsccE7 cell viability assay (AID 1918929; further: potency means the concentration at half of the fitted maximal effect). A digest of the protocol:
as §2

Assay [9] can be described thus: Quantitative High-Throughput drug screen in 47 multiple myeloma cell lines against the NCATS MIPE library collection: KMM1_JCRB cell viability assay (AID 1918960). Further: nearly all actives have a fitted effect of over 30% in size. Further: potency means the concentration at half of the fitted maximal effect. The method, boiled down:
(§3)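 ATP readout (CellTiter-Glo), 48 h drug incubation, 37 °C/5% CO2, 500 cells per well; normalisation to DMSO (100%) and media-only (0%) controls.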

A short description of assay [10]: Quantitative High-Throughput drug screen in 47 multiple myeloma cell lines against the NCATS MIPE library collection: JIM3_ECACC cell viability assay (AID 1918963; further: nearly all actives have a fitted effect of over 35% in size; further: potency means the concentration at half of the fitted maximal effect). A digest of the protocol:
as §1

Assay [11] is described as follows: Quantitative High-Throughput drug screen in 47 multiple myeloma cell lines against the NCATS MIPE library collection: Karpas620_DSMZ cell viability assay (AID 1918959). Further: nearly all actives have a fitted effect of over 30% in size. Further: potency means the concentration at half of the fitted maximal effect. A digest of the protocol: as §1
The nature of assay [12]: Quantitative High-Throughput drug screen in 47 multiple myeloma cell lines against the NCATS MIPE library collection: Karpas417_ECACC cell viability assay (AID 1918961). Further: potency means the concentration at half of the fitted maximal effect. Particulars: Karpas417 myeloma viability, CellTiter-Glo ATP luminescence, 48 h; viability (% of DMSO): at 45.8 µM (top of the series) unless noted. The method, boiled down:
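qHTS of the MIPE 4.0 collection: 500 myeloma cells/well, 48 h drug exposure at 37C in 5% CO2, then CellTiter-Glo for 5 min at room temperature before luminescence reading.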
On the technique in general: ATP-based viability assays read luminescence as a measure of living cells.

Assay [13] in a line: HepG2 viability counterscreen (readout 2: ATP content) against the NCATS DSHEA and TCM libraries (AID 1794840).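 Further: HepG2 cells exposed to substances for about 24 h.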 A digest of the protocol: (§4)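 Readout 1: cellular protease activity, GF-AFC substrate (25 uM final, 30 min, fluorescence 380/510 nm). Readout 2: ATP content by CellTiter-Glo luminescence after 30 min at RT. Both follow ~24 h exposure of HepG2 cells (1,000/well) to substances.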
(In general: A counterscreen serves to expose hits that act by an unwanted route or on another target.)

The nature of assay [14]: HepG2 viability counterscreen (readout 1: protease activity) against the NCATS DSHEA and TCM libraries (AID 1794841).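 Further: cells exposed to compounds for about 24 h before the protease read.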 A digest of the protocol: as §4
Assay [15] is described as follows: Quantitative High-Throughput drug screen in 47 multiple myeloma cell lines against the NCATS MIPE library collection: KHM11_PLB cell viability assay (AID 1918962). Further: nearly all actives have a fitted effect of over 35% in size. The method, boiled down:
as §1

A short description of assay [16]: Primary fluorescence-based thiol-reactive (MSTI) qHTS assay for identification of artifact compounds. (AID 1845221).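 Further: thiol-reactive compounds lower the probe fluorescence signal; nearly all actives have a fitted effect of over 65% in size.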 A digest of the protocol:
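Reactivity toward the thiol probe MSTI (4 uM) is scored by fluorescence at Ex/Em 525/598 nm after 1 h at room temperature. Acetyl-MSTI and MSTI define the activity scale.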

Assay [17] concerns Nanoluciferase (engineered Oplophorus gracilirostris luciferase). In words: Primary Nanoluciferase (NLuc) qHTS assay for identification of artifact compounds. (AID 1845222).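 Further: NLuc secreted into diluted conditioned medium of S16 cells.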 The method, boiled down: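 qHTS format, against NLuc in S16 cell-conditioned medium. Nano-Glo substrate 1:100 was added after 15 min at room temperature. Luminescence was taken after a further 5 min.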
A short description of assay [18]: Primary redox qHTS assay for identification of artifact compounds. (AID 1845223). The method, boiled down: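 Amplex Red (25 uM) and HRP (250 mU/mL) in HBSS, with compounds for 15 min, then 250 uM DTT for 30 min, room temperature, dark. Fluorescence 525/598 nm read; normalized to DMSO and 10 uM DA3003; Hill fit.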
For assay [19], the target named is Luciferin 4-monooxygenase (Photinus pyralis) (UniProt P08659). Kind of assay: Primary firefly luciferase (FLuc) qHTS assay for identification of artifact compounds. (AID 1845220). Further: nearly all actives have a fitted effect of over 60% in size. A digest of the protocol: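 Titrated compounds were incubated 15 min at RT, protected from light, with luciferin and ATP at 10 uM; reaction started with 10 nM FLuc, luminescence imaged at 5 min, and concentration-response fitted by Hill equation.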

Assay [20] in a line: Quantitative High-Throughput drug screen in 47 multiple myeloma cell lines against the NCATS MIPE library collection: ARP1_JJKsccF8 cell viability assay (AID 1918928; further: nearly all actives have a fitted effect of over 40% in size). A digest of the protocol: as §3

Results filed as inconclusive are left out. Activity calls are given as the source filed them. The call rests on the fitted dose curve; in most records, active means well fitted curve in the direction sought with a large enough effect; inconclusive means small, poorly fitted or top-dose-only effect, or another doubt; inactive means no such curve, though single readings can be large; an effect the other way counts as inactive or inconclusive.

Phospholipid hydroperoxide glutathione peroxidase GPX4 (Homo sapiens), sequence (P36969 whole entry, looked up): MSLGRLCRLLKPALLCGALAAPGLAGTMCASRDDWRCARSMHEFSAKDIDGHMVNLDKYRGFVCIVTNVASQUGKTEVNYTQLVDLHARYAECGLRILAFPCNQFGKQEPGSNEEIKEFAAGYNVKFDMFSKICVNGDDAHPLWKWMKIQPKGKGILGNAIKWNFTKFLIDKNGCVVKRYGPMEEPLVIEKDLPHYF
Metallo-beta-lactamase type 2 (Klebsiella pneumoniae), sequence (C7C422 whole entry, looked up): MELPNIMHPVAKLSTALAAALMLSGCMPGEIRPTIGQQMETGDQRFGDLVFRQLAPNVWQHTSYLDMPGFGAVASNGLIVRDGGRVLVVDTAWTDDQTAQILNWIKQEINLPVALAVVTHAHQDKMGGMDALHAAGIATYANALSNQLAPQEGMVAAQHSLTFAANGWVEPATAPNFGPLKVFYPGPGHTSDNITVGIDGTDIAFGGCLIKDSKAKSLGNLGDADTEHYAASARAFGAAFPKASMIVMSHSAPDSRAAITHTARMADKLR

For the compound `CNC[C@H](O)c1cccc(O)c1`, the result in assay [1] was inactive. The Potency entry in assay [2], in assay [3], in assay [4], in [5], in assay [6] and in assay [7] was “inactive” throughout. Further, the Potency entry in [8] and in assay [10] was “inactive” in each case. In addition, in assay [9], the Potency is 5.26 µM (active).

As to `Cc1oncc1C(=O)Nc1ccc(C(F)(F)F)cc1`, in assay [1], the compound was classed as inactive. Besides, the Potency entry in assay [2], in assay [3], in assay [4], in [7], in assay [8] and in [11] was “inactive” throughout. The Potency entry in [9] is “inactive”.

`Cn1cnc([N+](=O)[O-])c1Sc1ncnc2nc[nH]c12`: the compound was called inactive in assay [1]. Besides, the Potency result in assay [2], in [3], in assay [6] and in [12] was “inactive” throughout. For the same compound, the values for the Potency in assay [4], in [8] and in [10] were 0.418 µM (active), 1.18 µM (active) and 14.8 µM (active), respectively.

Turning to `NC(=O)c1cnccn1`, the compound was classed as inactive in assay [13], in assay [14] and in assay [1]. Also, the Potency entry in assay [2], in assay [3], in assay [4], in [6], in [7] and in assay [8] was “inactive” in each case. Moreover, the Potency entry in assay [11], in assay [9] and in [10] was “inactive” throughout.

In the case of `CCC(C)N(C)C(=O)c1cc2ccccc2c(-c2ccccc2Cl)n1` (centres undefined), the compound was classed as inactive in [1]. Besides, the Potency result in [2], in assay [3], in [4], in assay [5], in assay [6] and in assay [15] was “inactive” in each case.

As for `C[C@@H]1CN(Cc2ccc(F)cc2)[C@@H](C)CN1C(=O)c1cc2c(C(=O)C(=O)N(C)C)cn(C)c2cc1Cl`, the Potency entry in [2], in [3] and in assay [16] was “inactive” throughout. Besides, the compound was called inactive in [17] and in [18]. For the same compound, the Potency in assay [5] was 9.35 µM (active); in assay [7], 29.6 µM (active); in [8] it was 9.35 µM (active); in [10] it was 13.2 µM (active).

Turning to `Clc1ccc(Nc2nnc(Cc3ccncc3)c3ccccc23)cc1`, the Potency result in assay [2], in [3], in [19], in [4], in assay [7] and in assay [9] was “inactive” in each case. Further, the compound was called inactive in assay [17] and in assay [18]. For the same compound, the Potency in assay [11] was 1.66 µM (active); in assay [10], 20.9 µM (active).

Consider `COc1cc(F)c(F)c(Nc2ccc(I)cc2F)c1NS(=O)(=O)C1(C[C@H](O)CO)CC1`, for which the Potency entry in assay [2], in [3] and in [19] was “inactive” throughout. The call in assay [17] and in [18] was inactive. In addition, the Potency was 20.9 µM (active) in assay [11], 16.6 µM (active) in [12] and 18.7 µM (active) in [10].

For `Nc1ccc(S(=O)(=O)Nc2ccnn2-c2ccccc2)cc1`, in assay [1], the outcome was inactive. Further, the Potency entry in assay [2], in assay [3], in assay [7], in assay [8], in assay [11] and in assay [12] was “inactive” in each case. Further, the Potency result in assay [15] and in assay [10] was “inactive” throughout.

Turning to `O=c1n(CCCN2CCN(c3cccc(Cl)c3)CC2)nc2ccccn12`, the result in [1] was inactive. The Potency entry in assay [2], in [3], in assay [5], in assay [6], in assay [7] and in [20] was “inactive” each time. In addition, the Potency entry in [11], in assay [9], in assay [15] and in assay [10] was “inactive” in each case.

Turning to `CN([C@@H](Cc1ccc(OS(=O)(=O)c2cccc3cnccc23)cc1)C(=O)N1CCN(c2ccccc2)CC1)S(=O)(=O)c1cccc2cnccc12`, the Potency result in assay [2] and in assay [3] was “inactive” throughout.
